# Calls of active or inactive are those of the source. Rule for the calls: active = hit-call score of the fitted dose curve at least 0.9, where 1 is the maximum; inactive = score below 0.9.
# Tests used:
# Conditions in all cases: mRNA level, 48 h; actives raise or lower the signal
# [1] = read-out: Insulin Like Growth Factor 1 (IGF1), IGF1 (gene 3479); assay: LTEA_HepaRG_IGF1: Life Technologies and Expression Analysis (LTEA) Assay for Insulin Like Growth Factor 1 (IGF1) using HepaRG (AID 2283506)
# How it was run: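 qRT-PCR readout of IGF1 mRNA, normalized to three housekeeping genes, after 48 h chemical exposure of HepaRG cells. Concentrations: 8-point half-log series, top 100 uM, 0.5% DMSO vehicle. Gain or loss fitted against DMSO baseline.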
# [2] = read-out: Intercellular Adhesion Molecule 1 (ICAM1), ICAM1 (gene 3383); assay: LTEA_HepaRG_ICAM1: Life Technologies and Expression Analysis (LTEA) Assay for Intercellular Adhesion Molecule 1 (ICAM1) using HepaRG (AID 2283507)
# How it was run: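 Readout is qRT-PCR mRNA level, normalized to three housekeeping genes and fitted bidirectionally against 0.5% DMSO vehicle. Human HepaRG cultures received compound for 48 h, top concentration 100 uM with half-log dilutions.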
# [3] = read-out: Insulin-like growth factor-binding protein 1 (IGFBP1), IGFBP1 (gene 3484); assay: LTEA_HepaRG_IGFBP1: Life Technologies and Expression Analysis (LTEA) Assay for Insulin-like growth factor-binding protein 1 (IGFBP1) using HepaRG (AID 2283508)
# How it was run: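 Thawed HepaRG cells are plated for 48 h, switched to serum-free induction medium, then dosed in duplicate for another 48 h (100 uM top, half-log steps). Lysates in RLT go to qRT-PCR, and gain or loss of signal is fitted relative to vehicle.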
# [4] = read-out: Interleukin 6 (IL6), IL6 (gene 3569); assay: LTEA_HepaRG_IL6: Life Technologies and Expression Analysis (LTEA) Assay for Interleukin 6 (IL6) using HepaRG (AID 2283509)
# How it was run: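 Changes in IL6 mRNA, up or down relative to 0.5% DMSO controls, were derived from concentration-response curves in human HepaRG cells treated for 48 h at up to 100 uM, with ACTB, GAPDH and POLR2A as normalizers.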
# [5] = read-out: Interleukin 6 Receptor (IL6R), IL6R (gene 3570); assay: LTEA_HepaRG_IL6R: Life Technologies and Expression Analysis (LTEA) Assay for Interleukin 6 Receptor (IL6R) using HepaRG (AID 2283510)
# How it was run: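 HepaRG, 48 h exposure, 8-pt half-log series, top 100 uM, 0.5% DMSO vehicle, duplicates. Read-out: TaqMan qRT-PCR of IL6R transcript, housekeeping-gene normalized. Gain or loss fitted relative to DMSO baseline.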
# [6] = read-out: Potassium channel subfamily K member 1 (KCNK1), KCNK1 (gene 3775); assay: LTEA_HepaRG_KCNK1: Life Technologies and Expression Analysis (LTEA) Assay for Potassium channel subfamily K member 1 (KCNK1) using HepaRG (AID 2283511)
# How it was run: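 Human HepaRG cultures receive test chemicals for 48 h in 0.5% DMSO, top concentration 100 uM with half-log dilutions. Induction or suppression of KCNK1 mRNA relative to DMSO is derived by bidirectional fitting of qRT-PCR data.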
# [7] = read-out: Keratin 19 (KRT19), KRT19 (gene 3880); assay: LTEA_HepaRG_KRT19: Life Technologies and Expression Analysis (LTEA) Assay for Keratin 19 (KRT19) using HepaRG (AID 2283512)
# How it was run: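 KRT19 transcript levels, measured by Fluidigm qRT-PCR against three housekeeping genes, are fitted for gain or loss of signal relative to DMSO. Human HepaRG cells receive test chemicals (top 100 uM, half-log steps, 0.5% DMSO) for 48 hours.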
# [8] = read-out: JUN Transcription Factor, JUN (gene 3725); assay: LTEA_HepaRG_JUN: Life Technologies and Expression Analysis (LTEA) Assay for JUN Transcription Factor using HepaRG (AID 2283513)
# How it was run: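 HepaRG, 48 h exposure, 8-pt half-log series top 100 uM, 0.5% DMSO, duplicate. JUN mRNA by qRT-PCR (Fluidigm), housekeeping-normalized (ACTB/GAPDH/POLR2A); bidirectional curve fit vs DMSO baseline.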
# [9] = read-out: Lipoprotein lipase (LPL), LPL (gene 4023); assay: LTEA_HepaRG_LPL: Life Technologies and Expression Analysis (LTEA) Assay for Lipoprotein lipase (LPL) using HepaRG (AID 2283515)
# How it was run: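 Concentration-response testing used half-log steps from 100 uM in 0.5% DMSO on human HepaRG cells, 48 h, duplicate wells. Phenobarbital 1 mM served as induction control; LPL mRNA was normalized to ACTB, GAPDH, POLR2A.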
# [10] = read-out: MicroRNA 122 (MIR122), gene 406906; assay: LTEA_HepaRG_MIR122: Life Technologies and Expression Analysis (LTEA) Assay for MicroRNA 122 (MIR122) using HepaRG (AID 2283516); note: the transcript read is the microRNA miR-122
# How it was run: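 qRT-PCR read-out (TaqMan, Fluidigm array), normalized to three housekeeping genes; HepaRG cells dosed 48 h at 8 concentrations up to 100 uM in 0.5% DMSO, duplicate; gain or loss fitted against DMSO baseline.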
# [11] = read-out: matrix metalloproteinase-10 (MMP10), MMP10 (gene 4319); assay: LTEA_HepaRG_MMP10: Life Technologies and Expression Analysis (LTEA) Assay for matrix metalloproteinase-10 (MMP10) using HepaRG (AID 2283517)
# How it was run: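 In differentiated HepaRG cultures kept in 0.5% DMSO, test chemicals act for 48 h over an eight-point range with a top dose of 100 uM. Expression is then quantified by TaqMan RT-PCR against ACTB, GAPDH and POLR2A.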
# MYC, MYC (gene 4609) = assay: LTEA_HepaRG_MYC: Life Technologies and Expression Analysis (LTEA) Assay for MYC using HepaRG (AID 2283518)
# How it was run: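 HepaRG, ~100,000 cells/well, collagen I; 48 h plating; serum-free induction medium; 48 h dosing, duplicate, 100 uM top, half-log, 0.5% DMSO; total RNA → qRT-PCR MYC; gain/loss fit vs DMSO.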
# [12] = read-out: matrix metalloproteinase-3 (MMP3), MMP3 (gene 4314); assay: LTEA_HepaRG_MMP3: Life Technologies and Expression Analysis (LTEA) Assay for matrix metalloproteinase-3 (MMP3) using HepaRG (AID 2283519)
# How it was run: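 Human liver HepaRG cultures received chemicals (top concentration 100 uM, 0.5% DMSO) for 48 h in duplicate. MMP3 mRNA induction or loss was then assessed via TaqMan qRT-PCR with housekeeping-gene normalisation.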
# [13] = read-out: Paternally Expressed 10 (PEG10), PEG10 (gene 23089); assay: LTEA_HepaRG_PEG10: Life Technologies and Expression Analysis (LTEA) Assay for Paternally Expressed 10 (PEG10) using HepaRG (AID 2283520);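 for AC50: PEG10 transcript by qRT-PCR normalised to ACTB GAPDH and POLR2A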
# How it was run: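 qRT-PCR read-out: PEG10 mRNA normalised to three housekeeping genes, fitted bidirectionally against 0.5% DMSO vehicle. HepaRG cells received test chemicals for 48 h in serum-free induction medium, 8 points, top 100 uM, half-log steps.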
# [14] = read-out: Nuclear factor NF-kappa-B p105 subunit (Homo sapiens) (UniProt P19838); assay: LTEA_HepaRG_NFKB1: Life Technologies and Expression Analysis (LTEA) Assay for Nuclear Factor Kappa B Subunit 1 (NFKB1) using HepaRG (AID 2283521);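 note: TaqMan qRT-PCR transcript normalised to ACTB GAPDH and POLR2A housekeeping genes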
# How it was run: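 Differentiated human HepaRG cells in serum-free induction medium with 0.5% DMSO were exposed for 48 h to eight half-log concentrations, top 100 uM, in duplicate. NFKB1 mRNA measured by Fluidigm TaqMan qRT-PCR, normalised to ACTB, GAPDH and POLR2A; bidirectional fit versus DMSO.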
# [15] = read-out: Protein phosphatase 2A (PPP2R4), PTPA (gene 5524); assay: LTEA_HepaRG_PPP2R4: Life Technologies and Expression Analysis (LTEA) Assay for Protein phosphatase 2A (PPP2R4) using HepaRG (AID 2283522)
# How it was run: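 HepaRG, 48 h exposure, 8-pt half-log series from 100 uM, 0.5% DMSO vehicle, duplicates. Readout: PPP2R4 mRNA, Fluidigm qRT-PCR, housekeeping-normalized. Bidirectional curve fit vs DMSO baseline.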
# [16] = read-out: Phosphatase and tensin (PTEN), PTEN (gene 5728); assay: LTEA_HepaRG_PTEN: Life Technologies and Expression Analysis (LTEA) Assay for Phosphatase and tensin (PTEN) using HepaRG (AID 2283523)
# How it was run: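 Expression of PTEN is quantified in the human liver line HepaRG following two days of dosing (top concentration 100 uM, half-log dilutions, 0.5% DMSO). Values derive from bidirectional curve fitting relative to DMSO controls.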
# [17] = read-out: solute carrier (SLC22A1), SLC22A1 (gene 6580); assay: LTEA_HepaRG_SLC22A1: Life Technologies and Expression Analysis (LTEA) Assay for solute carrier (SLC22A1) using HepaRG (AID 2283524)
# How it was run: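 Transcript induction or suppression of SLC22A1 in human HepaRG cultures is scored after 48 h chemical treatment, with DMSO (0.5%) as baseline for bidirectional fitting. Concentrations span eight half-log points topping at 100 uM.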
# [18] = read-out: Pyruvate Dehydrogenase Kinase 4 (PDK4), PDK4 (gene 5166); assay: LTEA_HepaRG_PDK4: Life Technologies and Expression Analysis (LTEA) Assay for Pyruvate Dehydrogenase Kinase 4 (PDK4) using HepaRG (AID 2283525)
# How it was run: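 Eight-point, half-log concentration series (max 100 uM, 0.5% DMSO) applied to differentiated HepaRG cells for 48 h in duplicate. Endpoint: PDK4 mRNA induction or repression by qRT-PCR against DMSO baseline.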
# Chain of Nuclear factor NF-kappa-B p105 subunit (Homo sapiens) (P19838 whole entry, looked up): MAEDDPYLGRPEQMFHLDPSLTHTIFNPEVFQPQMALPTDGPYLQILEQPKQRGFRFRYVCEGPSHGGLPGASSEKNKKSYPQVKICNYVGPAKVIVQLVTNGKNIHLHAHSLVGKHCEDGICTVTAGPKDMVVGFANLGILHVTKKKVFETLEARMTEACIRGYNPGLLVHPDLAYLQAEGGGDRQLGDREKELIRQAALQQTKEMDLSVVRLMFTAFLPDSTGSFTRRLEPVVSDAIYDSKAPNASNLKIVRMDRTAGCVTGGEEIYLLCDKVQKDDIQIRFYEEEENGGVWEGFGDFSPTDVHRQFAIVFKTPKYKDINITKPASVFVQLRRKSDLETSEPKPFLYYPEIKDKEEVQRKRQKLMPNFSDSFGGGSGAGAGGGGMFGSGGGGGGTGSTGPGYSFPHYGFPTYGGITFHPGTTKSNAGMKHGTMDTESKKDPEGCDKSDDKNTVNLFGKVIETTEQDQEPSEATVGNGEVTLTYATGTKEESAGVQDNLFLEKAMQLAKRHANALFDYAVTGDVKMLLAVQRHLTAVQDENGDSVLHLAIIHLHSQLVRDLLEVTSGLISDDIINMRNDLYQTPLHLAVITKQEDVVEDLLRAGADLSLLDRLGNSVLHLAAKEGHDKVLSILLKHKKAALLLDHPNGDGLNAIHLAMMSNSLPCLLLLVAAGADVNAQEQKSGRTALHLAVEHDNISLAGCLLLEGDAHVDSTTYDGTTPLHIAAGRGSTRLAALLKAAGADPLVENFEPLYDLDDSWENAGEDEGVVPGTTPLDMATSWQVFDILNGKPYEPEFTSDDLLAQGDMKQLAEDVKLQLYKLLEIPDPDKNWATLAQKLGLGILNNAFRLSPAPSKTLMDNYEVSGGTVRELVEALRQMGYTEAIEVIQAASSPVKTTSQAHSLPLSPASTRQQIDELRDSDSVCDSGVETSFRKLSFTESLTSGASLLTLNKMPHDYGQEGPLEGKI
structure (smiles),measurement,setting,value
COc1nc(NC(C)C)nc(NC(C)C)n1,AC50,[1],66.2 µM (active)
same,outcome,[2],inactive
same,outcome,[3],inactive
same,outcome,[4],inactive
same,outcome,[5],inactive
same,outcome,[6],inactive
same,AC50,[7],39.4 µM (active)
same,outcome,[8],inactive
same,outcome,[9],inactive
same,outcome,[10],inactive
same,outcome,[11],inactive
same,outcome,"MYC, MYC (gene 4609)",inactive
same,outcome,[12],inactive
same,outcome,[13],inactive
same,outcome,[14],inactive
same,outcome,[15],inactive
same,outcome,[16],inactive
same,outcome,[17],inactive
same,outcome,[18],inactive
CCNc1nc(Cl)nc(NCC)n1,outcome,[1],inactive
same,outcome,[2],inactive
same,outcome,[3],inactive
same,outcome,[4],inactive
same,outcome,[5],inactive
same,outcome,[6],inactive
same,outcome,[7],inactive
same,outcome,[8],inactive
same,outcome,[9],inactive
same,outcome,[10],inactive
same,outcome,[11],inactive
same,outcome,"MYC, MYC (gene 4609)",inactive
same,outcome,[12],inactive
same,outcome,[13],inactive
same,outcome,[15],inactive
same,outcome,[16],inactive
same,outcome,[17],inactive
same,outcome,[18],inactive
CN(C)C(=S)SSC(=S)N(C)C,outcome,[1],inactive
same,outcome,[2],inactive
same,outcome,[3],inactive
same,outcome,[4],inactive
same,outcome,[5],inactive
same,outcome,[6],inactive
same,outcome,[7],inactive
same,outcome,[8],inactive
same,outcome,[9],inactive
same,outcome,[10],inactive
same,outcome,[11],inactive
same,outcome,"MYC, MYC (gene 4609)",inactive
same,outcome,[12],inactive
same,outcome,[13],inactive
same,outcome,[14],inactive
same,outcome,[15],inactive
same,outcome,[16],inactive
same,outcome,[17],inactive
same,outcome,[18],inactive
CC(C)Oc1cc(-n2nc(C(C)(C)C)oc2=O)c(Cl)cc1Cl,AC50,[1],28.7 µM (active)
same,outcome,[2],inactive
same,AC50,[3],76.8 µM (active)
same,outcome,[4],inactive
same,outcome,[5],inactive
same,outcome,[6],inactive
same,AC50,[7],50 µM (active)
same,outcome,[8],inactive
same,AC50,[9],85.5 µM (active)
same,AC50,[10],50 µM (active)
same,outcome,[11],inactive
same,AC50,"MYC, MYC (gene 4609)",89.1 µM (active)
same,outcome,[12],inactive
same,AC50,[13],5.57 µM (active)
same,outcome,[14],inactive
same,outcome,[15],inactive
same,outcome,[16],inactive
same,AC50,[17],42.8 µM (active)
same,AC50,[18],11.6 µM (active)
CC(C)(C)c1ccc(CSc2cnn(C(C)(C)C)c(=O)c2Cl)cc1,AC50,[1],1.88 µM (active)
same,AC50,[2],2.69 µM (active)
same,AC50,[3],3.43 µM (active)
same,AC50,[4],2.84 µM (active)
same,outcome,[5],inactive
same,outcome,[6],inactive
same,AC50,[7],1.58 µM (active)
same,outcome,[8],inactive
same,AC50,[9],2.25 µM (active)
same,AC50,[10],22.8 µM (active)
same,AC50,[11],18.1 µM (active)
same,AC50,"MYC, MYC (gene 4609)",2.84 µM (active)
same,outcome,[12],inactive
same,AC50,[13],1.01 µM (active)
same,AC50,[15],1.84 µM (active)
same,outcome,[16],inactive
same,AC50,[17],2.71 µM (active)
same,AC50,[18],9.92 µM (active)

# — PubChem BioAssay (EPA / NIEHS)
